The supplement of paper PMC10849652
Targets with a hit are over-represented here; the source holds about 8,800 in all. About 0.5% of all pairs of compound and target were hits.

Legend:
Assay in all cases: log2 fold change, soluble protein after heating vs DMSO (PISA); higher = thermal stabilisation; K562 lysate, 10 uM; active = over 0.2 and 3.5 SD of the protein, either way, in both replicates (recomputed)
[1] = compound: C1=CC=C(C=C1)[C@H](COC2=CC3=C(C=C2)NC(=O)N3)NC(=O)C4=CC=CN(C4=O)CC5=CC(=C(C=C5)F)F
Method in brief: (§1)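 To prepare the extract, K562 pellets were dounce-homogenised in PBS pH 7.4 with 1 mM MgCl2, giving crude material at 1 mg/mL protein. This was treated with 10 μM compound for 30 min, then heated in aliquots for 3 min over 48°C-58°C before pooling and addition of NP-40 to 0.5% at 4°C. Centrifugation at 21,000xg for 90 min left soluble protein in the supernatant, which TMTpro 16plex LC-MS/MS quantified with equalised channel sums. Results are log-two fold changes in thermal stability compared with solvent controls, from duplicates.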

[2] = compound: CC1=C(SC2=C1C(=N[C@H](C3=NN=C(N32)C)CC(=O)N)C4=CC=C(C=C4)Cl)C
Method in brief: as §1

[3] = compound: CC1=C2C(=CC=C1)N=C(N(C2=O)C3=CC=CC=C3C)CN4C=NC5=C(N=CN=C54)N
Method in brief: as §1

[4] = compound: Cc1sc2c(c1C)C(c1ccc(Cl)cc1)=N[C@@H](CC(=O)OC(C)(C)C)c1nnc(C)n1-2
Method in brief: as §1

[5] = compound: c1ccc([C@@H]2C[C@H]2NC2CCNCC2)cc1
Method in brief: as §1

Measured: log2 fold change

TOR3A (UniProt Q9H497)
Chain of UniProt Q9H497 (Q9H497 whole entry, looked up): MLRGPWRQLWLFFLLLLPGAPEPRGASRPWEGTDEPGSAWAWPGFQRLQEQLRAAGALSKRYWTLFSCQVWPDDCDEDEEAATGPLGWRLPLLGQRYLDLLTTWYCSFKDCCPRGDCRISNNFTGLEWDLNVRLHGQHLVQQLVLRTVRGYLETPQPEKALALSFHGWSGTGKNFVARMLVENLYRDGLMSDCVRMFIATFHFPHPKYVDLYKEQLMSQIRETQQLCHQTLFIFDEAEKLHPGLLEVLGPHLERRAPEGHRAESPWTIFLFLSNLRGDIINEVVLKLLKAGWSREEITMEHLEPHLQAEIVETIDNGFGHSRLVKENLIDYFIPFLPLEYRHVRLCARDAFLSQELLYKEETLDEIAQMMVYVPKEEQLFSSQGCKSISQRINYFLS
inactive: [1] -0.009 | [2] -0.025 | [3] 0.013 | [4] 0.018 | [5] -0.008

TMEM14C (UniProt Q9P0S9)
Chain of UniProt Q9P0S9 (Q9P0S9 whole entry, looked up): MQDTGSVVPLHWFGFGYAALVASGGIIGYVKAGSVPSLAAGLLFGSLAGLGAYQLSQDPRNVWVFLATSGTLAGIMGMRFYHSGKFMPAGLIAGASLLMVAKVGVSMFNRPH
inactive: [1] -0.131 | [2] -0.031 | [3] 0.14 | [4] -0.015

TTC37 (UniProt Q6PGP7)
inactive: [1] -0.08 | [2] 0.044 | [3] 0.16 | [4] -0.3

TTK (UniProt P33981)
inactive: [1] -0.016 | [2] -0.003 | [3] 0.068 | [4] 0.02 | [5] 0.003

TNIK (UniProt C9J338)
inactive: [1] -0.028 | [2] 0.067 | [3] 0.135 | [4] -0.225 | [5] -0.375

TECR (UniProt Q9NZ01)
Chain of UniProt Q9NZ01 (Q9NZ01 whole entry, looked up): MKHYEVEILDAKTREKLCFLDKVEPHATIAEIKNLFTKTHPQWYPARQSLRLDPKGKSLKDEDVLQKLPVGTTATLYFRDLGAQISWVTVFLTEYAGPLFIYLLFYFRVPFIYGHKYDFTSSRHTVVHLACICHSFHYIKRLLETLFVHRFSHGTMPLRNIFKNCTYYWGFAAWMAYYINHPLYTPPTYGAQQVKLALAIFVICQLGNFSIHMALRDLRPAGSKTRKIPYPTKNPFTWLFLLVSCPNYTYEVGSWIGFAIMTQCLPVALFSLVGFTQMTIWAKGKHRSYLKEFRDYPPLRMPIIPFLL
inactive: [1] -0.131 | [2] 0.083 | [3] 0.015 | [4] 0.017 | [5] 0.046

TERF2IP (UniProt Q9NYB0)
inactive: [1] 0.023 | [2] -0.006 | [3] -0.077 | [4] -0.03 | [5] 0.116

TPM4 isoform 2 (UniProt P67936)
Chain of UniProt P67936 (P67936 whole entry, looked up): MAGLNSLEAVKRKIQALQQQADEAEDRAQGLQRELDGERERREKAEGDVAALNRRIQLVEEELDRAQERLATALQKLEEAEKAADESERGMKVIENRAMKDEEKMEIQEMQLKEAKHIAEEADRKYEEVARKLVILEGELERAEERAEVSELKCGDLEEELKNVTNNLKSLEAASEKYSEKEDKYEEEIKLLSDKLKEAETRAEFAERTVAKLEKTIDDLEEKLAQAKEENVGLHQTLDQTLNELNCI
inactive: [1] -0.059 | [2] -0.012 | [3] 0.02 | [4] 0.053 | [5] 0.1

TRMT2A (UniProt Q8IZ69)
inactive: [1] 0.003 | [2] 0.02 | [3] 0.003 | [4] 0.02 | [5] 0.027

TCF12 isoform 3 (UniProt Q99081)
Chain of UniProt Q99081 (Q99081 whole entry, looked up): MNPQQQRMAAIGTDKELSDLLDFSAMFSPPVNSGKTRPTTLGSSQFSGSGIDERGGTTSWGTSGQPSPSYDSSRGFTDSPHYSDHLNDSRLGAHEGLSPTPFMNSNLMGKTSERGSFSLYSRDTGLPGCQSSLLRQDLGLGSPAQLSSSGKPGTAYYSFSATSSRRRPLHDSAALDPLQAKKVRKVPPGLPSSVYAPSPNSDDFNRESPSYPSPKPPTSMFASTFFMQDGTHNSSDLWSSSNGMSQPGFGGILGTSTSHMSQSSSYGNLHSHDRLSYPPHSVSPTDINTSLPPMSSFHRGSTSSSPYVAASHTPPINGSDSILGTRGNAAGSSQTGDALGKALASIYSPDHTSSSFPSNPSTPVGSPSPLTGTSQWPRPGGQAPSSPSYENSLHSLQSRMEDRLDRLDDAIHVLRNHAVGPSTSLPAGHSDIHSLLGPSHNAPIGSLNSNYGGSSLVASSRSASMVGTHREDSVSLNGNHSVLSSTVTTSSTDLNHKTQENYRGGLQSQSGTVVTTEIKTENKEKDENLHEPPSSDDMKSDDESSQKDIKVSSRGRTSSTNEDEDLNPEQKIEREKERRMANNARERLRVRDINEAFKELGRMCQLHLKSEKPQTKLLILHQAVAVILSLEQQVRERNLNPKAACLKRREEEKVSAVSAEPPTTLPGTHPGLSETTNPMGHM
inactive: [1] 0.062 | [2] -0.072 | [3] 0.014 | [4] -0.048 | [5] -0.046

UBAP2 (UniProt Q5T6F2)
inactive: [1] -0.019 | [2] -0.003 | [3] -0.008 | [4] -0.022 | [5] -0.119

TRIM44 (UniProt Q96DX7)
Chain of UniProt Q96DX7 (Q96DX7 whole entry, looked up): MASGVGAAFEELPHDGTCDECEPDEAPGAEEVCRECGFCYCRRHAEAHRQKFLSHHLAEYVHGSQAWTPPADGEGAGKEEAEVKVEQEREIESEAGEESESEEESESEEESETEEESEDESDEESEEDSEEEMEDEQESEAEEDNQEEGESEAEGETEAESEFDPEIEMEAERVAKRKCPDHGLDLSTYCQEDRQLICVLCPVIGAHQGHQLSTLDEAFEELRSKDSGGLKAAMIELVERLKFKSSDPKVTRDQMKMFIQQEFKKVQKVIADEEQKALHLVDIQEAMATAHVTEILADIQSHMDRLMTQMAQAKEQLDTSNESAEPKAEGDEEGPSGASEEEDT
inactive: [1] 0.096 | [2] -0.126 | [3] -0.061 | [4] -0.031 | [5] 0.083

UCHL5 isoform 3 (UniProt Q9Y5K5)
inactive: [1] -0.001 | [2] 0.033 | [3] 0.01 | [4] 0.015 | [5] 0.029

UBE3C (UniProt Q15386)
inactive: [1] -0.027 | [2] -0.04 | [3] 0.127 | [4] 0.066 | [5] 0.039

TRIM25 (UniProt Q14258)
inactive: [1] 0.047 | [2] 0.001 | [3] 0.001 | [4] 0.013 | [5] 0.044

UBR4 (UniProt Q5T4S7)
inactive: [1] -0.012 | [2] -0.008 | [3] 0.012 | [4] 0.012 | [5] -0.003

TUBA1B (UniProt P68363)
Chain of UniProt P68363 (P68363 whole entry, looked up): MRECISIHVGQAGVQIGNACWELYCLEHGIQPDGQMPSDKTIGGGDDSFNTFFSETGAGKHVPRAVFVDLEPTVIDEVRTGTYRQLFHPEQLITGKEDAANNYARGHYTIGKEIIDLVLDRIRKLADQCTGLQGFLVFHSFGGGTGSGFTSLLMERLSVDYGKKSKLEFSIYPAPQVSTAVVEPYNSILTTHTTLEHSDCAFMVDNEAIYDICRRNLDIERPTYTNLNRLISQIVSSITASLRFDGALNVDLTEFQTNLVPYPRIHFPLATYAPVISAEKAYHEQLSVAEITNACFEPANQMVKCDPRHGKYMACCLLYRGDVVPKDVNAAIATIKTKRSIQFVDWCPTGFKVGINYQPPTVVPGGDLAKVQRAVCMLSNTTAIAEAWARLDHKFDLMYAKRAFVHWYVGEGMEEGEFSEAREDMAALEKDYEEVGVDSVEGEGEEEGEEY
inactive: [1] -0.006 | [2] 0.014 | [3] 0.004 | [4] 0.015 | [5] -0.03

UBR1 (UniProt Q8IWV7)
inactive: [1] -0.032 | [2] 0.002 | [3] -0.026 | [4] 0.026 | [5] 0

TMEM70 (UniProt Q9BUB7)
inactive: [1] -0.029 | [2] 0.045 | [3] 0.021 | [4] 0.013 | [5] -0.083

TOE1 (UniProt Q96GM8)
inactive: [1] 0.063 | [2] -0.01 | [3] 0.03 | [4] 0.032 | [5] 0.01

TP53RK (UniProt Q96S44)
inactive: [1] 0.013 | [2] 0.021 | [3] -0.003 | [4] 0.073 | [5] 0.09

TJP1 (UniProt G3V1L9)
inactive: [1] -0.025 | [2] -0.014 | [3] 0.127 | [4] 0.009 | [5] -0.007

UBR5 (UniProt O95071)
inactive: [1] -0.011 | [2] 0.012 | [3] 0.012 | [4] -0.018 | [5] 0.01

THAP9 (UniProt Q9H5L6)
inactive: [1] 0.024 | [2] 0.039 | [3] 0.165 | [4] -0.194 | [5] -0.284

UGDH (UniProt O60701)
inactive: [1] 0.003 | [2] 0.001 | [3] -0.004 | [4] -0.056 | [5] 0.026

TRAPPC9 isoform 2 (UniProt Q96Q05)
inactive: [1] 0.001 | [2] 0.05 | [3] 0 | [4] 0.055 | [5] -0.042

UBAP2L isoform 5 (UniProt Q14157)
Chain of UniProt Q14157 (Q14157 whole entry, looked up): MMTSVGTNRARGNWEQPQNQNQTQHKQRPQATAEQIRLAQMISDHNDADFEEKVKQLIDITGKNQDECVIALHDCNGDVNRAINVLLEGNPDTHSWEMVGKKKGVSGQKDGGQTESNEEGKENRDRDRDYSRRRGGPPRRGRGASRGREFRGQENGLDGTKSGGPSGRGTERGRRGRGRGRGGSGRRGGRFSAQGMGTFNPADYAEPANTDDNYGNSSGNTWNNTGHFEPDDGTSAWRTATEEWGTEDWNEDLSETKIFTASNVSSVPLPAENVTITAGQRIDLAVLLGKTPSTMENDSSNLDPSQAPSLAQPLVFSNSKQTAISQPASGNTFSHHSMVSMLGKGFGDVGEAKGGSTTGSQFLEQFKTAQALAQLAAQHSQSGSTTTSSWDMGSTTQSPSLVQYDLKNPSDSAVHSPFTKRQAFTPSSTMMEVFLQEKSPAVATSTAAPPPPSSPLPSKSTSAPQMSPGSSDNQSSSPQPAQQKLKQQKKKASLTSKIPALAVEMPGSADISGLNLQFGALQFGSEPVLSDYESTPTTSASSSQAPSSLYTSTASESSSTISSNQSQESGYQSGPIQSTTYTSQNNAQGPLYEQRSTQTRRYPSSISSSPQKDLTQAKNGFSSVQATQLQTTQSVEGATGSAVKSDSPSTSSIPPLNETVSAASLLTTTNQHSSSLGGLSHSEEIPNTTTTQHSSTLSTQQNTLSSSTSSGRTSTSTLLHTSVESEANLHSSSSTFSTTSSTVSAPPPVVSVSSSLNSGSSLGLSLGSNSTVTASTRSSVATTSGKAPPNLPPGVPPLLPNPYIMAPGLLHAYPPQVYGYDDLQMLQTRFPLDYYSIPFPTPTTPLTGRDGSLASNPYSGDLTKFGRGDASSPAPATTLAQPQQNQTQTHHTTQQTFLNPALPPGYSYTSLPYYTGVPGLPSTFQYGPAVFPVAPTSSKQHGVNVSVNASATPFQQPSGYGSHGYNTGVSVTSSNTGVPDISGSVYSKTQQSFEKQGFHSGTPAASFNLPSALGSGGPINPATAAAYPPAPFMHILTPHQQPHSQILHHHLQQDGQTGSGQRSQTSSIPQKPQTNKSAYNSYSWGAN
inactive: [1] -0.047 | [2] 0.049 | [3] -0.022 | [4] 0.029 | [5] -0.004

TUBA3C (UniProt P0DPH7)
inactive: [1] 0.012 | [2] 0.022 | [3] 0.029 | [4] -0.017 | [5] -0.074

TBK1 (UniProt Q9UHD2)
inactive: [1] -0.012 | [2] 0.021 | [3] -0.031 | [4] -0.003 | [5] -0.023

TROAP (UniProt Q12815)
inactive: [1] -0.008 | [2] 0.12 | [3] 0.024 | [4] 0.057 | [5] 0.096

TPST2 (UniProt O60704)
Chain of UniProt O60704 (O60704 whole entry, looked up): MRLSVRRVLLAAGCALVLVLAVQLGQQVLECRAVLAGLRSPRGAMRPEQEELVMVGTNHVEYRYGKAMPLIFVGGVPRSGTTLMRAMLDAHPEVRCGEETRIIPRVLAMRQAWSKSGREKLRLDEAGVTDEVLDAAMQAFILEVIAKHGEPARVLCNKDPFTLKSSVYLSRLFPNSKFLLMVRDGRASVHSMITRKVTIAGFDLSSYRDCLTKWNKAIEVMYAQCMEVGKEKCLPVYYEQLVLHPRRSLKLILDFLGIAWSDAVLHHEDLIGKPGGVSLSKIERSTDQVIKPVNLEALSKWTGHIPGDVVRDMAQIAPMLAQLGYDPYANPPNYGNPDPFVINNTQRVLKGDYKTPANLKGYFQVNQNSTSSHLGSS
inactive: [1] -0.034 | [2] 0.021 | [3] -0.028 | [4] -0.054 | [5] -0.384

TUBA4A (UniProt P68366)
inactive: [1] -0.068 | [2] 0.013 | [3] 0.03 | [4] -0.024 | [5] 0.019

TMEM164 (UniProt Q5U3C3)
inactive: [1] -0.13 | [2] -0.155 | [3] 0.111 | [4] -0.217 | [5] -0.543

TBL3 (UniProt Q12788)
inactive: [1] 0.024 | [2] 0.003 | [3] -0.014 | [4] -0.014 | [5] 0.014

TPX2 (UniProt Q9ULW0)
inactive: [1] 0.04 | [2] -0.006 | [3] 0.008 | [4] -0.003 | [5] 0

TPM3 isoform 2 (UniProt P06753)
inactive: [1] -0.02 | [2] 0.01 | [3] -0.025 | [4] -0.009 | [5] 0.056

TMPO isoform 2 (UniProt P42167)
inactive: [1] 0.11 | [2] 0.088 | [3] 0.033 | [4] -0.069

UBAP2L isoform 1 (UniProt Q14157)
inactive: [1] -0.101 | [2] -0.087

UBE2L6 (UniProt O14933)
inactive: [1] -0.01 | [2] 0 | [3] -0.068 | [4] 0.032 | [5] 0.008

TTC4 (UniProt O95801)
Chain of UniProt O95801 (O95801 whole entry, looked up): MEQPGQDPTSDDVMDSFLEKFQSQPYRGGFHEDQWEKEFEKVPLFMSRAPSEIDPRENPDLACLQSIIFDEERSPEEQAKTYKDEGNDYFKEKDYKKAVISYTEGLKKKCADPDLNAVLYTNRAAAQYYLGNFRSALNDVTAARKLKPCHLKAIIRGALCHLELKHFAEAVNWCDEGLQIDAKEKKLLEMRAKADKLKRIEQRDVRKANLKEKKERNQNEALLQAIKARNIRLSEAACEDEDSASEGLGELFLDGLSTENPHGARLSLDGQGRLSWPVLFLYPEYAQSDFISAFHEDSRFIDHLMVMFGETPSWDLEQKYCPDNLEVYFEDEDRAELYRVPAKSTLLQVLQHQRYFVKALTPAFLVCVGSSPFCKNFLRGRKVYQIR
inactive: [1] -0.018 | [2] -0.003 | [3] 0.001 | [4] 0.033 | [5] -0.013

TTLL12 (UniProt Q14166)
inactive: [1] -0.004 | [2] 0.013 | [3] 0.011 | [4] 0.015 | [5] 0.033

TMEM199 (UniProt Q8N511)
inactive: [1] 0.005 | [2] -0.002 | [3] 0.07 | [4] -0.046 | [5] -0.029

TMEM263 (UniProt Q8WUH6)
inactive: [1] -0.286 | [2] -0.048 | [3] 0.211 | [4] -0.138 | [5] -0.073

TPM1 isoform 4 (UniProt P09493)
inactive: [1] -0.008 | [2] -0.012 | [3] 0 | [4] 0.003 | [5] 0.056

TUBB1 (UniProt Q9H4B7)
inactive: [1] -0.005 | [2] 0.019 | [3] 0.008 | [4] 0.063 | [5] 0.087

TYMS (UniProt P04818)
inactive: [1] -0.005 | [2] 0.02 | [3] -0.005 | [4] 0.012 | [5] 0.014

TFIP11 (UniProt Q9UBB9)
inactive: [1] -0.033 | [2] -0.022 | [3] 0.007 | [4] -0.002 | [5] 0.044

TMEM87A (UniProt Q8NBN3)
inactive: [1] 0.066 | [2] -0.014 | [3] -0.011 | [4] -0.011 | [5] -0.128

TBCE (UniProt Q15813)
inactive: [1] 0.008 | [2] -0.027 | [3] 0.014 | [4] 0.008 | [5] 0.015

UBE2D1 (UniProt P51668)
inactive: [1] 0.056 | [2] 0.066 | [3] 0.02 | [4] -0.082 | [5] 0.016

TRMT10A (UniProt Q8TBZ6)
inactive: [1] -0.046 | [2] 0.099 | [3] -0.025 | [4] 0.016 | [5] -0.029

TJP1 isoform 2 (UniProt Q07157)
inactive: [1] 0.048 | [2] 0.02 | [3] 0 | [4] 0.061 | [5] -0.009

TGOLN2 isoform 7 (UniProt O43493)
Chain of UniProt O43493 (O43493 whole entry, looked up): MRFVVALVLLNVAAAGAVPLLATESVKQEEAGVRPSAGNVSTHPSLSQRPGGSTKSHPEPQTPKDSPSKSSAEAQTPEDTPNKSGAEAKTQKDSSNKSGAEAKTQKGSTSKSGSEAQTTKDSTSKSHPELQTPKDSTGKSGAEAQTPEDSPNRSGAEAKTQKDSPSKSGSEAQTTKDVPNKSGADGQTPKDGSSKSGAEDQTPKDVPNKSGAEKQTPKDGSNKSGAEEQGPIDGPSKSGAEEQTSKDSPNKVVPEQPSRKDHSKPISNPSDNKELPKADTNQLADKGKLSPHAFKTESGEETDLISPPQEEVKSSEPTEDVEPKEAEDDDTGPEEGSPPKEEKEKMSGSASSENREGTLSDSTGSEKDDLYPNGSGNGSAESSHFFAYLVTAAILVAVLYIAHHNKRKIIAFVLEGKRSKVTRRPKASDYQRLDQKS
inactive: [1] 0.065 | [2] -0.029 | [3] -0.015 | [4] -0.017 | [5] -0.069

TSPAN13 (UniProt O95857)
inactive: [1] 0.076 | [2] 0.025 | [3] -0.048 | [4] 0.187 | [5] -0.131
